In PubChem BioAssay (NCI):
Compounds without any hit were thinned out: in the full panel of roughly 83,000, 20% have a hit.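 Activity criterion: percent growth below 10, measured after cells in 96-well plates were exposed to a single compound concentration for 48 hours.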 A number with no mark means an inactive call. The source made the active and inactive calls.

Tested on: HCT-116 colon
Experiment: NCI-60 one-dose screen, 48 h (100 = growth as untreated, 0 = no growth, -100 = all killed)
Conditions: 10 µM unless noted
Protocol: Growth inhibition of the HCT-116 human tumor cell line is measured as a screen for anti-cancer activity. Cells are grown in 96 well plates and exposed to the test compound for 48 hours. Compounds are tested at a single concentration, which is 10^-5 M for most compounds. The reported endpoint is percent growth (GI% or GIPRCNT), where numbers from 0 - 100% represent growth inhibition, and numbers from -100% - 0 represent cell death. For example, a value of 40 represents 60% growth inhibition. A value of 0 means no net growth occurred over the course of the experiment. A value of -40 indicates 40% of cells at the beginning of the experiment died by the end of the experiment. A value of -100 means all cells are dead at the end of the experiment.
NCI-60 Human Tumor Cell Lines Screen was performed using the standard one-dose NCI protocol, which is described in more detail at https://dtp.cancer.gov/discovery_development/nci-60/default.htm.
Compounds with GIPRCNT values below 10 were considered active. Activity score was based on GIPRCNT using the following formula: […]
Score is 0 for GIPRCNT values of 100 or above, 50 for GIPRCNT values of 0, and 100 for GIPRCNT values of -100.

SMILES | growth
NC(N)=NC(N)=Nc1ccccc1-c1ccccc1 | 102%
Nc1nc(N)c2nc(CNc3ccc(C(=O)CC(CCC(=O)O)C(=O)O)cc3)cnc2n1 (stereo not given) | 21.6%
COc1cc(/C=C2\CCCC3=C2NC(C)=NC3c2cc(OC)c(OC)c(OC)c2)cc(OC)c1OC (stereo not given) | -78.2% (active)
COc1cc2nc(Cl)nc(NCCO)c2cc1OC | 113%
COc1ncc(-c2ccc3ncnc(Nc4cccc(Cl)c4)c3c2)cc1N(S(C)(=O)=O)S(C)(=O)=O | 81.2%
CCN1C(=O)N(CC)C2Nn3c(s/c(=C\c4cccc(F)c4)c3=O)=NC21 (stereo not given) | 45.4%
COc1cccc(NC(=O)Cn2cc3c(=O)oc4ccccc4c3n2)c1 | 99.5%
O=C(CNc1c(Cl)cccc1Cl)Nc1ccc(-c2nc3ccccc3s2)cc1 | 29.9%
CNC(C)=O | 105%
O=C(O)c1cn(C2CC2)c2cc(N3CCN(S(=O)(=O)c4ccc(Cl)c(Cl)c4)CC3)c(F)cc2c1=O | 3.95% (active)
CC(C)C(C(=O)CCN(C)C)c1ccc(Cl)cc1 (stereo not given) | 79.9%
O=C(CSc1nc(-c2ccc(Cl)cc2)cn1-c1ccc(Cl)cc1)c1ccc(Br)cc1 | 43.9%
COc1cc(/C=C/C(=O)c2ccc(NC(=O)CN3CCN(c4cc5c(cc4F)c(=O)c(C(=O)O)cn5C4CC4)CC3)cc2)cc(OC)c1OC | -88.2% (active)
Clc1nc2ccccc2nc1CI | 23%
O=c1cc(C2NCCc3c2[nH]c2ccccc32)c2c(ccc3ccccc32)o1 (stereo not given) | 42%
COC(=O)c1ccc(C)cc1 | 101%
COc1ccc(S(=O)(=O)NCCNc2nccc(-c3c(-c4ccccc4)nc4sccn34)n2)cc1 | 9.81% (active)
CC(Br)C(O)c1cc2c(cc1Br)OCO2 (stereo not given) | 101%
COc1cc(C2C=C(C)N=C3SC=CN32)cc(OC)c1OC (stereo not given) | 101%
Cc1ccc(C2=NN(c3ccc(S(N)(=O)=O)cc3)C(c3cn(-c4ccccc4)nc3-c3ccccc3)C2)cc1 (stereo not given) | 83.9%

SMILES | growth
COc1ccc(C(=O)/C=C/c2cc(C(=O)c3cc(OC)c(OC)c(OC)c3)ccc2OC)cc1 | 19.8%
O=C(CNC1CCCCC1)Nc1ccc(-c2nc3ccccc3s2)cc1 | 77%
O=C1CCCCN1CCCCC#Cc1ccccc1C#Cc1ccccn1 | 106%
COc1ccc2c(c1)NC(=O)CN2c1nc(NC2CC2)nc2ccccc12 | 0.461% (active)
COc1cc(OC)c(C(=O)/C=C/c2ccc(C(F)(F)F)cc2)c(OC)c1 | 20.4%
O=S(=O)(NCCCNc1nccc(-c2c(-c3ccc(O)cc3)nc3sccn23)n1)c1ccc(F)cc1 | -40% (active)
CN1CCN(c2ccc3cc(-c4nc5ccccc5[nH]4)c(=O)oc3c2)CC1 | 81.9%
CC(=O)Nc1ccc(S(=O)(=O)N2C(=O)CCC2C(=O)Nc2ccc(Br)cc2)cc1 (stereo not given) | 19.5%
O=S(=O)(NCCCNc1cc(-c2cn(-c3ccccc3)nc2-c2cccc(O)c2)ccn1)c1cccc(F)c1 | 32.1%
COc1cc(OC)cc(-c2n[nH]nc2-c2ccc3c(c2)OCO3)c1 | 15.7%
COc1cc(/C=C\c2cc(OC)c(OC)c(OC)c2)cc(N/C=C\C(=O)c2c[nH]c3ccccc23)c1OC | -82.9% (active)
CCOC(=O)c1ccccc1NC(c1ccccc1)c1ccc2cccnc2c1O (stereo not given) | 27.3%
CC1=C(C#N)C(C)(C)C(C#N)=C(C)N1 | 104%
COC1=CC(c2ccc[nH]2)=N/C1=C\c1[nH]c(C)c(CCCn2cc(CCCCCCCCC[C@@H]3Cc4cc(O)ccc4C4CC[C@]5(C)[C@@H](O)CC[C@H]5C43)nn2)c1C (stereo not given in full) | 37.3%
Cc1oc2nc[nH]c(=O)c2c1C(=O)/C=C/c1ccc(Cl)cc1Cl | 36.3%
CN1CCN(CCCOc2ccc3nc(Nc4ccc(C(F)(F)F)c(Cl)c4)ccc3c2)CC1 | 0.975% (active)
COc1cc2nc(SCc3cc(OC)c(OC)c(OC)c3)n(Cc3ccccc3)c(=O)c2cc1OC | 14.7%
O=S(=O)(NCCNc1cc(-c2cn(-c3ccccc3)nc2-c2ccccc2)ccn1)c1cccc2ccccc12 | 34.8%
CC(C)C[C@H](NC(=O)Cn1ccc(NCc2ccccc2)cc1=O)B(O)O | -47.7% (active)
CC(C)(C)c1cn2cccc(C(=O)N3CCN(CC(=O)Nc4ccc(Cl)cc4C(=O)c4ccccc4Cl)CC3)c2n1 | 33.3%
